Screening results (PubChem BioAssay)
In the library only some 2.8% were active in any assay of this set; here they are far more common.
PAFAH1B2 inh = PAFAH1B2 (human) inhibition; recombinant PAFAH1B2, FP-rhodamine activity probe, fluorescence polarization; inhibition, % at 3.39 µM; AID 492953; hit rate 1.2% among 340,000;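 active = inhibition above the mean of all tested compounds plus 3 SD, cut at about 24% in these data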;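 note: 0% = enzyme with DMSO and 100% = wells lacking PAFAH1B2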
Target sequence (P68402 whole entry, looked up): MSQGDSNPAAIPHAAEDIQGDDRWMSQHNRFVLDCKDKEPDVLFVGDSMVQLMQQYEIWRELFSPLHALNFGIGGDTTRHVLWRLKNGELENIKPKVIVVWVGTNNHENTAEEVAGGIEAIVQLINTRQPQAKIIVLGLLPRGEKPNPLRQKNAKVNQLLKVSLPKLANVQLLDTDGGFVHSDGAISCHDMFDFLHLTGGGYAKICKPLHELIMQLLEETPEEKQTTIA
HTRA1 inh = inhibitors of human serine peptidase HTRA1. Q92743. recombinant HTRA1, FP-rhodamine activity-based probe, fluorescence polarization. inhibition, % at 5.96 µM. hit rate 0.5% among 340,000; in the data active = inhibition above about 36%;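 note: 0% = enzyme with DMSO and 100% = wells lacking enzyme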
Target sequence (Q92743 whole entry, looked up): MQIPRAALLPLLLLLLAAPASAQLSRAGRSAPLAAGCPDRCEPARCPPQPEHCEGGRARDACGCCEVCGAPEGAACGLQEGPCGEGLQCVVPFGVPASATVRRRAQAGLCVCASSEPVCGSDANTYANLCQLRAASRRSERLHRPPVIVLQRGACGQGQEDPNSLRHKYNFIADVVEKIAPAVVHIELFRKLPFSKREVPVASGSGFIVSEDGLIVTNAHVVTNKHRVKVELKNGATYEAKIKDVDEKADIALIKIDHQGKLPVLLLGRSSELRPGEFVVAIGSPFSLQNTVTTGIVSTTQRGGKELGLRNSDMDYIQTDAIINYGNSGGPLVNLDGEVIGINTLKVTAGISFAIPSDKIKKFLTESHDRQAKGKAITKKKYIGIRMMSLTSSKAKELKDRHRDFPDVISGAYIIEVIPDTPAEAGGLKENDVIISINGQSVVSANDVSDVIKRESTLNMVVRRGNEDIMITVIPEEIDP
DAGLB inh = blocks human DAGLB lipase activity; Q8NCG7; HEK293T DAGLB membrane lysate, EnzChek fluorogenic substrate; inhibition, % at 5.17 µM; hit rate 0.059% among 340,000; AID 504411; in the data active = inhibition above about 34%;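 note: 0% = enzyme with vehicle and 100% = wells lacking enzyme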
PAFAH2 FP inh = inhibitors of human PAFAH2; Q99487; recombinant PAFAH2, FP-rhodamine activity probe, fluorescence polarization; inhibition, % at 3.39 µM; hit rate 0.99% among 340,000;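 active = inhibition above the mean over all tested compounds plus 3 SD, cut at about 30% in these data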;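 note: inhibitors block probe labeling of enzyme so polarization drops; 0% = enzyme with DMSO and 100% = wells lacking PAFAH2 protein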
PAFAH1B3 inh = PAFAH1B3 (human) inhibition; Q15102; recombinant PAFAH1B3, FP-rhodamine probe, fluorescence polarization; inhibition, % at 3.39 µM; hit rate 0.28% among 340,000; AID 492972;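 active = inhibition above the screen-wide average of all tested compounds plus 3 SD, cut at about 25% in these data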;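 note: 0% = enzyme with DMSO only and 100% = wells lacking PAFAH1B3 protein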
pPAFAH FP inh = inhibitors of human plasma PAF acetylhydrolase (pPAFAH) | recombinant pPAFAH, FP-rhodamine probe fluorescence polarization | hit rate 1.5% among 330,000 | AID 463082 | inhibition, % at 3.39 µM | Q13093;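 active = inhibition above the mean inhibition across the screen plus 3 SD, cut at about 25% in these data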;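 note: inhibitors block binding of the rhodamine activity-based probe so polarization drops; 0% = enzyme with DMSO and 100% = wells lacking pPAFAH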
PAFAH2 FP conf = PAFAH2 (human) inhibition, confirmed | recombinant PAFAH2, FP-rhodamine activity probe, fluorescence polarization | inhibition, % at 3.39 µM | shares compounds with PAFAH2 FP inh | hit rate 65% among 2,300 | AID 493030;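 active = mean inhibition over three repeats above a set limit taken from the earlier primary screen, cut at about 30% in these data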;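 note: inhibitor blocks binding of rhodamine activity probe so polarization falls; 0% = enzyme with DMSO and 100% = wells lacking PAFAH2 protein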
The depositor's hits bear a star.

Screening CN(C)c1ccc(C(=O)OCC(=O)c2ccc[nH]2)cc1 returned PAFAH1B2 inh 2.4, HTRA1 inh -0.6, DAGLB inh 1.3, PAFAH2 FP inh 68.2*, PAFAH1B3 inh 1.6, pPAFAH FP inh 7.3 and PAFAH2 FP conf 68.0*.
Screening CCOc1ncccc1C(=O)OCC(=O)Nc1ccc(Cl)cn1 returned PAFAH1B2 inh 2.9, HTRA1 inh 7.0, DAGLB inh -8.0, PAFAH2 FP inh 46.2*, PAFAH1B3 inh 5.7, pPAFAH FP inh 24.0 and PAFAH2 FP conf 28.9.
C=CCNc1nc(N)c([N+](=O)[O-])c(NCCO)n1 was read as PAFAH1B2 inh 6.8, HTRA1 inh -0.8, DAGLB inh -1.4, PAFAH2 FP inh 1.4, PAFAH1B3 inh 3.8 and pPAFAH FP inh 10.6.
`NC(=O)C1CCCN(CC(=O)Nc2ccccc2C(=O)NC2CC2)C1` (stereo not given) gave PAFAH1B2 inh 3.8, HTRA1 inh 10.1, DAGLB inh -0.3, PAFAH2 FP inh -5.6, PAFAH1B3 inh 6.6 and pPAFAH FP inh 1.6.
Screening Cc1ccc(NC(=O)COC(=O)c2ccc(-n3nc(C)cc3C)cc2)c(F)c1 returned PAFAH1B2 inh 2.8, HTRA1 inh -6.9, DAGLB inh -5.5, PAFAH2 FP inh 41.8*, PAFAH1B3 inh -0.2, pPAFAH FP inh 18.8 and PAFAH2 FP conf 42.5*.
`O=C(c1cc(-c2ccc(Cl)cc2Cl)on1)N1CCCC1` gave PAFAH1B2 inh 2.8, HTRA1 inh -4.1, DAGLB inh -8.6, PAFAH2 FP inh 30.5*, PAFAH1B3 inh 6.7, pPAFAH FP inh 8.6 and PAFAH2 FP conf 26.0.
CC(=O)c1ccccc1C(=O)N1CCCC(N2CCN(Cc3ccc4c(c3)OCO4)CC2)C1 (stereo not given) was read as PAFAH1B2 inh 1.0, HTRA1 inh 6.6, DAGLB inh -1.8, PAFAH2 FP inh 3.1, PAFAH1B3 inh -0.6 and pPAFAH FP inh 0.5.
`CC(=O)c1cccc(NC(=O)CN(C)S(=O)(=O)c2cccc3nsnc23)c1` gave PAFAH1B2 inh 5.4, HTRA1 inh -0.2, DAGLB inh -2.7, PAFAH2 FP inh -3.4, PAFAH1B3 inh 11.6 and pPAFAH FP inh -6.6.
`O=C(COC(=O)/C=C/c1ccccc1[N+](=O)[O-])NC1CCS(=O)(=O)C1` (stereo not given) gave PAFAH1B2 inh -0.5, HTRA1 inh -2.3, DAGLB inh 1.6, PAFAH2 FP inh 5.4, PAFAH1B3 inh 1.4 and pPAFAH FP inh 9.4.
For CC(C)=C(NC(=O)c1ccccc1)C(=O)Nc1cccc(C)c1 the results were PAFAH1B2 inh -0.6, HTRA1 inh 3.4, DAGLB inh 2.5, PAFAH2 FP inh -11.2, PAFAH1B3 inh 2.3 and pPAFAH FP inh 3.6.
`CCCOc1ccc(C(=O)Nc2cc(S(=O)(=O)N3CCOCC3)ccc2N2CCOCC2)cc1` gave PAFAH1B2 inh 0.2, HTRA1 inh -5.1, DAGLB inh 2.1, PAFAH2 FP inh 3.6, PAFAH1B3 inh 5.2 and pPAFAH FP inh 0.5.
Screening O=C(COC(=O)/C=C/c1ccc(Cl)cc1)NC1CCCCCC1 returned PAFAH1B2 inh 5.4, HTRA1 inh 9.8, DAGLB inh -1.1, PAFAH2 FP inh 79.1*, PAFAH1B3 inh 6.1, pPAFAH FP inh 6.1 and PAFAH2 FP conf 71.0*.
For Cc1ccc2c(CC(=O)NCc3ccc4c(c3)OCO4)coc2c1 the results were PAFAH1B2 inh 14.6, HTRA1 inh -7.4, DAGLB inh -5.0, PAFAH2 FP inh 5.7, PAFAH1B3 inh -3.2 and pPAFAH FP inh -2.7.
Screening Cc1ccc(NC(=O)COC(=O)c2ccco2)cc1C returned PAFAH1B2 inh 5.9, HTRA1 inh -0.2, DAGLB inh 0.5, PAFAH2 FP inh 76.5*, PAFAH1B3 inh -0.7, pPAFAH FP inh -3.1 and PAFAH2 FP conf 59.2*.
Screening CCCNc1c(NS(=O)(=O)c2c(F)c(F)c(F)c(F)c2F)c(=O)oc2ccccc12 returned PAFAH1B2 inh 4.7, HTRA1 inh -1.5, DAGLB inh 4.2, PAFAH2 FP inh 12.9, PAFAH1B3 inh -0.4 and pPAFAH FP inh 10.2.
Screening CSCCC(NC(=O)c1ccc([N+](=O)[O-])cc1Cl)C(=O)OCC(=O)NC1CCCC(C)C1C (stereo not given) returned PAFAH1B2 inh 8.3, HTRA1 inh -6.2, DAGLB inh 0.6, PAFAH2 FP inh 33.5*, PAFAH1B3 inh -1.4, pPAFAH FP inh 5.3 and PAFAH2 FP conf 21.3.
COc1cc2[nH]c(C(=O)N(C)Cc3ccccc3)cc2c(OC)c1OC was read as PAFAH1B2 inh 5.9, HTRA1 inh -4.3, DAGLB inh -4.5, PAFAH2 FP inh 2.4, PAFAH1B3 inh 4.5 and pPAFAH FP inh 14.9.
CCOC(=O)c1c(NC(=O)c2ccco2)sc2c1CCCC2 was read as PAFAH1B2 inh -0.9, HTRA1 inh -1.6, DAGLB inh 1.2, PAFAH2 FP inh -9.2, PAFAH1B3 inh 1.2 and pPAFAH FP inh 0.9.
Cc1ccc(C(=O)OCC(=O)Nc2ncc(C(F)(F)F)cc2Cl)cc1NC(=O)c1ccco1 was read as PAFAH1B2 inh -1.7, HTRA1 inh -11.9, DAGLB inh 2.9, PAFAH2 FP inh 36.1*, PAFAH1B3 inh 4.0, pPAFAH FP inh 0.0 and PAFAH2 FP conf 27.3.
Screening O=C(COC(=O)c1ccc(O)cc1)NCCC1=CCCCC1 returned PAFAH1B2 inh 2.8, HTRA1 inh -6.7, DAGLB inh 2.5, PAFAH2 FP inh 56.6*, PAFAH1B3 inh 5.9, pPAFAH FP inh 13.2 and PAFAH2 FP conf 50.3*.
`C[C@H](CO)N1C[C@H](C)[C@@H](CN(C)C(=O)Nc2ccc(C(F)(F)F)cc2)Oc2c(NC(=O)NC3CCCCC3)cccc2C1=O` gave PAFAH1B2 inh 23.2, HTRA1 inh -21.2, DAGLB inh 0.7, PAFAH2 FP inh -0.7, PAFAH1B3 inh 1.0 and pPAFAH FP inh 0.4.
O=C(c1ccc2oc(Cc3ccc(Cl)cc3)nc2c1)N1CC[C@H](O)C1 was read as PAFAH1B2 inh 6.7, HTRA1 inh -2.7, DAGLB inh 2.1, PAFAH2 FP inh 71.0*, PAFAH1B3 inh 3.7, pPAFAH FP inh 6.1 and PAFAH2 FP conf 62.6*.
O=C(O)C1CCN(C(=O)c2ccccc2Cl)CC1 was read as PAFAH1B2 inh 2.8, HTRA1 inh 2.4, DAGLB inh -1.3, PAFAH2 FP inh 4.7, PAFAH1B3 inh 5.5 and pPAFAH FP inh 1.1.
Screening COC(=O)[C@H](Cc1ccccc1)NC(=O)NC(C)CCc1ccccc1 (stereo not given in full) returned PAFAH1B2 inh 9.4, HTRA1 inh -7.6, DAGLB inh -0.9, PAFAH2 FP inh 8.0, PAFAH1B3 inh -5.1 and pPAFAH FP inh 1.1.
`CC1(C)CC2(CC(c3ccc(F)cc3)c3ccc(O)cc3O2)NC(=S)N1` (stereo not given) gave PAFAH1B2 inh 11.9, HTRA1 inh -4.0, DAGLB inh 2.5, PAFAH2 FP inh 1.0, PAFAH1B3 inh -0.7 and pPAFAH FP inh 0.7.
Screening COc1ccc(C(=O)OCC(=O)Nc2cccc(C(C)=O)c2)c(OC)c1OC returned PAFAH1B2 inh 0.4, HTRA1 inh 3.6, DAGLB inh -2.9, PAFAH2 FP inh 83.0*, PAFAH1B3 inh 7.8, pPAFAH FP inh 10.3 and PAFAH2 FP conf 85.9*.
